Results: PubChem BioAssay AID1421 (Emory University Molecular Libraries Screening Center, 2008)
Hit rate of the full screen: of about 1,300 compounds, about 140 (11%) were called active. The rule behind the calls is not given here. Not all results are given here. Potency and affinity values are given separately.

molecular target: Prostaglandin E2 receptor EP2 subtype (Homo sapiens) (UniProt P43116); assay: EP2 receptor modulators, dose response, cell-based, human EP2, PGE2 EC50 shift (AID 1421); conditions: EP2-expressing cells, PGE2 EC50 shift by compound; at 20 µM
Sequence (P43116 whole entry, looked up): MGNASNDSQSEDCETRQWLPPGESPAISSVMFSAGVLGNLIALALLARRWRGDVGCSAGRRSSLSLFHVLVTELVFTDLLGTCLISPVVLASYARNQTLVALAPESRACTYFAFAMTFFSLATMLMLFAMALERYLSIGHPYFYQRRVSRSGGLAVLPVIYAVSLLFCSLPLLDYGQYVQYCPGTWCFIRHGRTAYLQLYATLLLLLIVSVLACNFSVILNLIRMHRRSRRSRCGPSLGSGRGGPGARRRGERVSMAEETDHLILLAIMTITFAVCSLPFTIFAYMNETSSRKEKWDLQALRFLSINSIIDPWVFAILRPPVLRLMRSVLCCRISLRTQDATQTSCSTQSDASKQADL

PGE2 EC50 with compound, inactive:
CCCCOC(=O)Sc1nc2ccccc2o1 2.08 nM
COc1ccc(-c2cc(C(F)(F)F)nc(NCc3ccco3)n2)cc1OC 0.48 nM
COc1ccc(C(=O)NCCCN2CCOCC2)cc1OC 0.55 nM
CC(=O)Oc1c2c(c3c(c1CC=C(C)C)O[C@]14C(=C[C@@H]5CC1C(C)(C)OC4(C/C=C(\C)C(=O)O)C5=O)C3=O)OC(C)(CCC=C(C)C)C=C2 (stereo partly specified) 7.31 nM
O=c1cc(N2CCCCC2)c(-c2ccccc2)nn1Cc1c(Cl)cccc1Cl 1.07 nM
O=c1cc2c(nn1Cc1c(Cl)cccc1Cl)-c1ccccc1CC2 0.74 nM
Cc1ccc(Oc2nc(-c3ccccc3)ncc2S(C)(=O)=O)cc1 0.58 nM
O=C(O)c1ccc(CNCc2cccc(Cl)c2Cl)cc1 1.05 nM
CCOC(=O)C1=CN(CC2CCCO2)C=C(C(=O)OCC)C1c1ccccc1C(F)(F)F (stereo unspecified) 0.31 nM
C=CCC1(C)C(=O)N(c2ccccc2)c2ccccc21 (stereo unspecified) 0.38 nM
Brc1cccc(-c2nnc(SCc3ccon3)n2-c2ccccc2)c1 0.48 nM
COc1ccc(Oc2cc(C(F)(F)F)nc(N(C)C)n2)cc1 0.6 nM
Cc1cc(C)n(-c2nc(C)nc3c2cnn3-c2ccccc2)n1 0.41 nM
COC(=O)c1ccc(-c2ccco2)n1Cc1cccc(C)c1 0.17 nM
Cc1nn(Cc2c(Cl)cccc2Cl)c(C)c1C(=O)NCc1ccc(C)n1C 0.76 nM
O=C(CSc1nc2cc(Cl)ccc2s1)N1CCCc2ccccc21 0.24 nM
C/C(=N\N=C(c1ccccc1)c1ccccc1)c1ccco1 0.47 nM
CCOc1ccccc1NC(=O)c1c(Br)cnn1C 0.79 nM
CCOC(=O)c1ccccc1NC1c2ccccc2C(=O)N1c1cc(C)ccn1 (stereo unspecified) 0.34 nM
CCOc1ccccc1Cn1c(=O)oc2ccc(C)cc21 0.36 nM
O=C(CSc1ncnc2c1oc1ccccc12)Nc1cccc(F)c1 2.94 nM
COc1cccc(/C=N/c2oc(-c3ccccc3)cc2C#N)c1O 8.67 nM
COc1ccc(Nc2nc(-c3cc4cccc(OC)c4oc3=O)cs2)cc1 0.92 nM
O=C(CSc1nnc(COc2ccccc2)n1-c1ccccc1)c1ccccc1 0.74 nM
Cc1cc(C)cc(OC2CCCCC2NS(=O)(=O)c2ccccc2)c1 (stereo unspecified) 0.48 nM
COc1ccccc1C(=O)NC(=S)Nc1cc(C(=O)O)ccc1C 0.34 nM
C=CCOc1ccccc1CNc1ccccc1C 0.32 nM
Cc1cc(SCC(=O)NCCC2=CCCCC2)nc2ccccc12 0.21 nM
CCCc1cc(=O)n2[nH]c(NCc3cccs3)nc2n1 0.94 nM
N#CN=C1SCCS1 0.67 nM
C=CCSc1ncnc2sc(C)c(C)c12 0.85 nM
CSc1ncnc2sc(C)c(C)c12 0.56 nM
CC(C)c1ccc2c(c1)CCC1C(C)(C(N)=O)CCCC21C (stereo unspecified) 0.38 nM
Cn1c(/C=C/N(Cc2ccccc2)c2ccccc2)c([N+](=O)[O-])c(=O)n(C)c1=O 0.45 nM
CCN(CC)CCN1C(=O)c2cccc3cc(N)cc(c23)C1=O 0.76 nM
Brc1ccccc1Cn1c(-c2cscn2)nc2ccccc21 0.39 nM
FC(F)(F)c1nnc(-c2ccccc2)nc1Sc1ccccc1 0.72 nM
c1ccc(-c2n[nH]nc2-c2ccccc2)cc1 0.21 nM
CCN1C(=O)/C(=C2/C=CC=CN2C)SC1=S 0.94 nM
Nc1ccccc1CCCC(=O)O 0.94 nM
COc1cc2ccccc2cc1C(=O)NC(=S)Nc1cccc(C(=O)O)c1 6.94 nM
CC1CCCCN1C(=O)/C(=C\c1ccccc1)c1ccccc1 (stereo unspecified) 0.44 nM
O=C(Nc1ccccc1Oc1ccccc1)c1ccccc1F 0.17 nM
Cc1sc(NC(=O)CN2CCOCC2)c(C(=O)c2ccccc2)c1C 0.63 nM
CCc1ccccc1NC(=S)N(Cc1ccco1)C(C)c1cccs1 (stereo unspecified) 0.38 nM
CCOC(=O)C1=C(N)OC(C)=C(C#N)C1c1ccco1 (stereo unspecified) 0.56 nM
S=c1[nH]nc(C2CCCCC2)n1Cc1ccccc1 0.39 nM
C=CCc1cc(C=O)cc(OC)c1OCc1ccc(Cl)cc1 0.92 nM
CNC(=O)NC(=O)CSc1nc(-c2cccs2)c(C#N)c(=O)[nH]1 15.8 nM
CC(Cc1ccccc1)NC(=O)C1(c2ccccc2)CCOCC1 (stereo unspecified) 1.12 nM
CCOC(=O)c1cnc2c(c(C)nn2C)c1Oc1ccc(Cl)cc1 0.52 nM
C=CCn1c(=O)c(C(=O)NCCc2ccccc2)c(O)c2ccccc21 0.5 nM
CC(C)Cc1nc(SCc2cccnc2)c2c(=O)n(C)c(=O)n(C)c2n1 0.37 nM
Cc1ccc2nc(SCC(=O)NCc3ccco3)c(C)cc2c1 0.5 nM
COc1cc(OC)c2c(OC)c(-c3ccc4c(c3)OCO4)c(=O)oc2c1 0.39 nM
CCC1C/C(=C/c2ccco2)C(=O)/C(=C/c2ccco2)C1 (stereo unspecified) 0.69 nM
Cc1cc(C)c(S(=O)(=O)c2ccccc2)c(OC(=O)c2c(Cl)cc(Cl)cc2Cl)n1 0.38 nM
c1ccc(CCc2cccnc2)nc1 0.8 nM
Cc1noc(C)c1CSc1ncnc2sc3c(c12)CCC(C)C3 (stereo unspecified) 0.4 nM
Cc1noc(C)c1CSc1ncnc2sc3c(c12)CCCCC3 0.42 nM
CC(=O)O[C@H]1C[C@@H](OC(C)=O)C(C)(C)C2C[C@@H](OC(C)=O)[C@]3(C)C([C@H](OC(C)=O)C[C@@]4(C)[C@H](c5ccoc5)OC(=O)[C@H]5O[C@]543)[C@]21C (stereo partly specified) 0.32 nM
